Most compounds without a hit are left out; they make up all but 22% or so of the library.
E-sel TNF inh = TNF alpha driven E-selectin expression inhibition. inhibition, % at 2 µM. HUVEC TNFa-induced E-selectin immunofluorescence, high content. 120,000 tested, 0.71% active;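 active = inhibition above the batch mean plus 3 SD, and confirmed as a hit on visual image review, cut at about 43% in these data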;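 also: 0% = TNF-stimulated DMSO wells and 100% = unstimulated control wells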
CYP2C9 activ = CYP2C9 (human) activation; recombinant CYP2C9, luciferin-H conversion, luminescence; active compounds read high; factor 1 = untreated enzyme, 0 = blocked; activation factor at 5 µM; 96,000 tested, 1.4% active;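 active = activation factor of 2 or more for CYP2C9 at a 5 µM dose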;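 also: 0 = sulfaphenazole-blocked wells and 1 = vehicle-only wells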
Target sequence (P11712 whole entry, looked up): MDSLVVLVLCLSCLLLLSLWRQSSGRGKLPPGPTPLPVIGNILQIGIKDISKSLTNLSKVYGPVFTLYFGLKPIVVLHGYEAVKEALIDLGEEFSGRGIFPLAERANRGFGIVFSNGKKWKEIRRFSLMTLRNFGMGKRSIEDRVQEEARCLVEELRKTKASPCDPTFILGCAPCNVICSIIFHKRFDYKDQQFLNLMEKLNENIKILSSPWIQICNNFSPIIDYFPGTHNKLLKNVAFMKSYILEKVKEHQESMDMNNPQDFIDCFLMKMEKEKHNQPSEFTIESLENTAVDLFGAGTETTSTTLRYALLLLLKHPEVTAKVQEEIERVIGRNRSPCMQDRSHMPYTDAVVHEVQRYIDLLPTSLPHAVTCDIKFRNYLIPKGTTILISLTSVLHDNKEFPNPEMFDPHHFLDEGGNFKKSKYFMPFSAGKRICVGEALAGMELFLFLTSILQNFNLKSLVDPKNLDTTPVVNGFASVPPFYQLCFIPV
CYP2C19 act = activators of human cytochrome P450 2C19; P33261; recombinant CYP2C19, luciferin-H EGE luminescence; active compounds read high; 0 = fully inhibited enzyme, 1 = untreated enzyme; activation factor at 5 µM; 96,000 tested, under 10 active;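 active = activation factor of at least 2 at 5 µM in the primary screen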;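 also: 0 = wells with 2.5 mM tranylcypromine and 1 = vehicle-only wells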
CYP2C9 inhib = inhibitors of human CYP2C9; inhibition, % at 5 µM; CYP2C9 Supersomes, luciferin-H conversion, luminescence; AID 777; P11712; 96,000 tested, 20% active;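 active = blocking of liver enzyme CYP2C9 beyond about 50% at 5 µM, limit read from the data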
F-actin modifier = cytoskeleton assembly modification | HUVEC TNFa F-actin phalloidin imaging, high content | inhibition, % at 2 µM | 91,000 tested, 0.18% active;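 active = inhibition above the batch mean plus 3 SD and confirmed as a hit by visual image inspection, cut at about 30% in these data, passing the limit was not always enough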
CYP2C19 inhib = human CYP2C19 inhibition | P33261 | CYP2C19 Supersomes, luciferin-H EGE luminescence, 30 min | inhibition, % at 5 µM | 96,000 tested, 21% active;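 active = CYP2C19 inhibition above a set limit at 5 µM in the primary screen, cut at about 50% in these data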;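 also: plate controls were negative control wells for no effect and 2.5 mM tranylcypromine positive control for full effect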
Starred values were filed as active, the others as inactive; . = no result shown.

SMILES | E-sel TNF inh | CYP2C9 activ | CYP2C19 act | CYP2C9 inhib | F-actin modifier | CYP2C19 inhib
COc1ccc(/C=C/C(=O)N2CCCc3ccccc32)cc1 | 19 | . | . | . | . | .
Cc1[nH]nc2c1C1(C(=O)N(Cc3ccc(Cl)cc3)c3ccccc31)C(C#N)=C(N)O2 (stereo not given) | 100* | 0.1 | 0.1 | 92* | 23 | 89*
CCC(C(=O)Nc1nnc(-c2ccco2)s1)c1ccccc1 (stereo not given) | 2 | 0.4 | 0.8 | 55* | 43 | 25
CCNc1nc(NCC)n2c(SCc3ccc(F)cc3)nnc2n1 | 10 | 1 | 0 | 3 | -37 | 96*
O=[N+]([O-])c1cccc(Cl)c1NCCNS(=O)(=O)c1ccccc1 | 6 | 2* | 0.4 | -105 | 23 | 60*
CCCCNC(=O)c1ccc2c(c1)ncn2C1CCCCC1 | -11 | 0.9 | 1 | 6 | 0 | 2
COc1ccc(CN(Cc2ccccn2)S(=O)(=O)c2ccc(-n3cnnn3)cc2)cc1 | -13 | . | . | . | -9 | .
COc1ccc(N=CC2=C(O)c3ccccc3C2=O)c(OC)c1 | 6 | 0.9 | 0.2 | 13 | 4 | 78*
COC(=O)CNC(=O)CN1C(=O)N(c2cccc(Cl)c2)C(N(O)C(=O)Nc2cccc(Cl)c2)C1(C)C (stereo not given) | -15 | 0.8 | 0.8 | 21 | -20 | 17
CCOC(=O)c1[nH]c2cc(OC)c(OC)cc2c1NC(=O)c1nonc1C | . | 0.5 | 1 | 48 | -69 | 1
CCC(C)n1c(-c2cccs2)nc2nc3ccccc3nc21 (stereo not given) | . | 0.4 | 0.8 | 60* | 33 | 18
COc1ccccc1OCC(=O)Nc1ccccc1C(=O)NCc1ccco1 | 10 | . | . | . | -8 | .
CC(=O)Nc1ccc(C(=O)CSc2nnc3scc(-c4ccccc4)n23)cc1 | . | 0.4 | 0.7 | 58* | 7 | 34
C=CCNC(=S)NNC(=O)c1ccncc1 | 13 | . | . | . | . | .
Cc1[nH]c2c(C)cccc2c1CCNC(=O)c1ccc2c(c1[N+](=O)[O-])C(=O)c1ccccc1C2=O | . | 0.2 | 0.4 | 77* | 11 | 61*
CCCc1nnc(N2C(=O)c3cccc4cccc(c34)C2=O)s1 | 10 | 3* | 1.1 | -203 | -2 | -8
O=C(CSc1ncn(-c2ccccc2)n1)Nc1nc2c(s1)CCCC2 | -13 | 0.4 | 0.6 | 64* | 9 | 44
CCCCN(CC)C(=O)Cc1c(C(=O)O)[nH]c2ccc(Cl)cc12 | -40 | 0 | 0 | 95* | -5 | 96*
O=C(CC1(C(=O)O)CCCC1)N1CCOCC1 | 8 | 0.5 | 0.8 | 48 | 13 | 21
COc1cccc(-c2cn3nc4c(nc3n2)CCCC4)c1 | 18 | 0.5 | 0 | 50* | -22 | 96*
CC(=O)c1cc(-c2nc3ccccc3n2C)n(C)c1 | 23 | 0.3 | 0.4 | 73* | 2 | 56*
Cc1cc(C(=O)NCCCC(=O)O)c(C)o1 | 13 | 0.8 | 0.9 | 18 | -19 | 8
CN(C)S(=O)(=O)N1CCN(C(=O)N(c2ccccc2)c2ccccc2)CC1 | 46 | 0.7 | 0.9 | 33 | -7 | 13
CC(C)N(Cc1nc(-c2ccc(Cl)cc2)no1)C(=O)CCCN1C(=O)c2ccccc2C1=O | . | 0.1 | 0.1 | 86* | . | 88*
O=C(NCc1ccco1)C(=O)c1cn(CC(=O)N2CCCC2)c2ccccc12 | -2 | . | . | . | . | .
SMILES | E-sel TNF inh | CYP2C9 activ | CYP2C19 act | CYP2C9 inhib | F-actin modifier | CYP2C19 inhib
O=C(Nc1sc2c(c1C(=O)NC1CCCCC1)CCC2)c1ccco1 | 20 | 0.5 | 1 | 49 | 4 | 3
c1ccc(C2Nc3ccccc3-c3nc4ccccc4n32)nc1 (stereo not given) | -3 | . | . | . | . | .
COC(=O)c1ccc(NS(=O)(=O)c2ccc(OC)cc2)cc1 | -9 | 0.1 | 0.9 | 89* | 0 | 14
Cc1ccc(C(=O)c2ccccc2C(=O)OCC(=O)Nc2ccc(SC(F)F)cc2)cc1 | 26 | . | . | . | . | .
O=S(=O)(Nc1ccc(N2CCOCC2)cc1)c1ccccc1 | 9 | 0.2 | 0 | 84* | . | 99*
O=C(Cc1ccc(F)cc1)c1ccc(O)cc1O | 13 | 0.6 | 0.5 | 38 | . | 53*
CCC1CCCCN1S(=O)(=O)c1ccc(S(=O)(=O)N(Cc2cccs2)C2CC2)cc1 (stereo not given) | . | 0.3 | 0.3 | 71* | 6 | 69*
COC(=O)COc1ccc(-c2nn(C)c(=O)c3ccccc23)cc1 | -3 | 0.6 | 0.6 | 44 | 1 | 43
CC(C)Nc1nc(SCC(N)=O)nc(N2CCOCC2)n1 | 9 | 0.9 | 1 | 10 | . | -4
CC(C)(C)C(=O)N1CCCC1C(=O)O (stereo not given) | -3 | 1.2 | 1.1 | -18 | . | -8
CCCCNC(=O)CC1N=C2c3ccccc3N=C(SCC(=O)Nc3cccc(OC)c3)N2C1=O (stereo not given) | . | 0.7 | 0.9 | 32 | 39 | 8
